Measurements: PubChem BioAssay (NCATS)
Several values for one entry are separate records, joined by “and”; a condition that tells them apart may be missing. Equal values may be shown once. Records with an inconclusive call do not appear. Values without a mark were called inactive. Activity calls are given as the source filed them. The call rests on the fitted dose curve; in most records, active means well fitted curve in the direction sought with a large enough effect; inconclusive means small, poorly fitted or top-dose-only effect, or another doubt; inactive means no such curve, though single readings can be large; an effect the other way counts as inactive or inconclusive.

Key:
[1] = Viability qHTS for spleen associated tyrosine kinase inhibitor (SYKi) naive MV4-11 cells (AID 1963823); further: nearly all actives have a fitted effect of over 40% in size; further: potency means the concentration at half of the fitted maximal effect
Procedure, shortened: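 CellTiter-Glo luminescence, 10 min room-temperature incubation, gave viability. Cells: naive MV4-11 (500/well), treated 72 hr at 37 C, 5% CO2.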

[2] = Viability qHTS for spleen associated tyrosine kinase inhibitor (SYKi) drug resistant MV4-11 cells (AID 1963824); further: nearly all actives have a fitted effect of over 35% in size; further: potency means the concentration at half of the fitted maximal effect
Procedure, shortened: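 SYK-inhibitor-resistant MV4-11 AML cells were seeded at 500 per well onto compound and cultured 72 hours (37 °C, 5% CO2). CellTiter-Glo was then added, and after 10 min at room temperature, luminescence gave viability.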

[3] = Quantitative highthroughput screen to assess conditional lethalithy of NOMO1 cells grown in RPMI1640 with untreated serum (RPMI+s) (AID 1963876); further: nearly all actives have a fitted effect of over 35% in size; further: potency means the concentration at half of the fitted maximal effect;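 on Viability: 100% = DMSO wells and 0% = empty wells without cells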
Procedure, shortened: (§1)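 Each medium arm—HPLM with 10% dialyzed FBS, or RPMI1640 with 5 mM glucose and 10% untreated or dialyzed FBS—was screened against an 11-point, 3-fold compound titration for 48 h at 37 °C, with CellTiter-Glo luminescence as endpoint.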

[4] = Quantitative highthroughput screen to assess conditional lethalithy of NOMO1 cells grown in RPMI1640 with dialyzed fetal bovine serum (RPMI+ds) (AID 1963877); further: nearly all actives have a fitted effect of over 30% in size; further: potency means the concentration at half of the fitted maximal effect;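 on Viability: series mostly up to about 46 µM; 100% = DMSO control wells and 0% = empty wells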
Procedure, shortened: as §1

[5] = Quantitative highthroughput screen to assess conditional lethalithy of NOMO1 cells grown in Human Plasma-Like Medium with dialyzed fetal bovine serum (HPLM+ds) (AID 1963878); further: nearly all actives have a fitted effect of over 35% in size; further: potency means the concentration at half of the fitted maximal effect;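 on Viability: 100% = DMSO wells and 0% = empty wells on each plate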
Procedure, shortened: as §1

[6] = Quantitative highthroughput screen to assess conditional lethalithy of SEM cells grown in RPMI1640 with unreated serum (RPMI+s) (AID 1963883); further: nearly all actives have a fitted effect of over 35% in size; further: potency means the concentration at half of the fitted maximal effect;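 on Viability: 100% = DMSO wells and 0% = empty wells without cells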
Procedure, shortened: as §1

[7] = Quantitative highthroughput screen to assess conditional lethalithy of SEM cells grown in RPMI1640 with dialyzed fetal bovine serum (RPMI+ds) (AID 1963884); further: nearly all actives have a fitted effect of over 35% in size; further: potency means the concentration at half of the fitted maximal effect;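 on Viability: series mostly up to about 46 µM; 100% = DMSO control wells and 0% = empty wells without cells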
Procedure, shortened: as §1

[8] = Cellular viability qHTS for adrenocortical cancer (ACC) cell line SW-13 (AID 1963989); conditions: SW-13 ACC cells viability, CellTiter-Glo, 48 h; activity (max response): hits give low values; further: nearly all actives have a fitted effect of over 65% in size; further: potency means the concentration at half of the fitted maximal effect;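 on activity (max response): cells grown in serum-free medium with ITS supplement; on the % scale 0 is the no-effect control and ±100 the full control effect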
Procedure, shortened: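 Viability was read as CellTiter-Glo luminescence after 48 h compound treatment (up to 46 uM final) of SW-13 cells grown serum-free; titration curves were fit with a four-parameter logistic model to give IC50 and efficacy.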

[9] = Cellular viability qHTS for adrenocortical cancer (ACC) cell line NCI-H295R (AID 1963990); further: nearly all actives have a fitted effect of over 60% in size; further: potency means the concentration at half of the fitted maximal effect
Procedure, shortened: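 CellTiter-Glo ATP luminescence, read 48 h after compound addition, measured viability of NCI-H295R adrenocortical cells grown serum-free with ITS. Final concentrations spanned up to 46 uM. Data normalized to DMSO and doxorubicin, fitted for IC50 and maximal response.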

[10] = Quantitative highthroughput screen to assess conditional lethalithy of SEM cells grown in Human Plasma-Like Medium with dialyzed fetal bovine serum (HPLM+ds) (AID 1963882); further: nearly all actives have a fitted effect of over 35% in size; further: potency means the concentration at half of the fitted maximal effect; on Viability: series mostly up to about 46 µM
Procedure, shortened: as §1

[11] = Quantitative highthroughput screen to assess conditional lethalithy of P12 Ichikawa cells grown in RPMI1640 with untreated serum (RPMI+s) (AID 1963881); conditions: Potency: viability
Procedure, shortened: as §1

[12] = Quantitative highthroughput screen to assess conditional lethalithy of P12 Ichikawa cells grown in RPMI1640 with dialyzed fetal bovine serum (RPMI+ds) (AID 1963880); conditions: Potency: P12-Ichikawa viability
Procedure, shortened: as §1

SMILES	Potency [1]	Potency [2]	Potency [3]	Potency [4]	Potency [5]	Potency [6]	Potency [7]	activity (max response) [8]	Potency [9]	Potency [10]	Potency [8]	Potency [11]	Potency [12]
CN1C2CCC1CC(OC(=O)C(CO)c1ccccc1)C2 (stereo unspecified)	inactive	inactive	inactive	inactive	inactive	inactive	inactive	-20.1%	inactive				
Nc1nc(Nc2ccc(S(N)(=O)=O)cc2)nn1C(=O)c1c(F)cccc1F	1.16 µM (active) and 1.86 µM (active)	1.03 µM (active) and 1.48 µM (active)	16.6 µM (active)	16.6 µM (active)	18.7 µM (active)	10.5 µM (active)	9.35 µM (active)		15.8 µM (active)	8.33 µM (active)	3.55 µM (active)		
O=C(O)c1ccc2c(c1)nc(Nc1cccc(Cl)c1)c1ccncc12	1.84 µM (active) and 1.32 µM (active)	1.64 µM (active) and 1.66 µM (active)	5.9 µM (active)	7.43 µM (active)	4.69 µM (active)				2.51 µM (active)		3.55 µM (active)	4.69 µM (active)	
CCN1CCN(c2ccc(Nc3cc(N(C)C(=O)Nc4c(Cl)c(OC)cc(OC)c4Cl)ncn3)cc2)CC1	2.63 µM (active)	1.86 µM (active)	5.26 µM (active)	7.43 µM (active)	3.32 µM (active)	2.09 µM (active)		-7.03%	inactive	4.18 µM (active)			
Cc1c(-c2ccnn2C)cc(C(=O)NCc2ccc(S(C)(=O)=O)cn2)c(=O)n1-c1cccc(C(F)(F)F)c1	inactive	inactive	inactive	inactive	inactive		inactive	5.26%	inactive	inactive			inactive
